Screening results deposited in PubChem BioAssay by Corson Lab, School of Medicine, Indiana University.
The sample as a whole holds a higher share of hits than the screen did.
FECH inh = human FECH heme synthesis enzyme inhibition. P22830. purified FECH, Ni-mesoporphyrin absorbance 550 nm. calls only at 10 µM (by protocol). 20,000 tested, 3.3% active. AID 1671448;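 active = enzyme reaction rate more than 3 SD below the solvent-only control wells on the same plate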;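 note: lower slope than DMSO wells means FECH inhibition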
Target sequence (P22830 whole entry, looked up): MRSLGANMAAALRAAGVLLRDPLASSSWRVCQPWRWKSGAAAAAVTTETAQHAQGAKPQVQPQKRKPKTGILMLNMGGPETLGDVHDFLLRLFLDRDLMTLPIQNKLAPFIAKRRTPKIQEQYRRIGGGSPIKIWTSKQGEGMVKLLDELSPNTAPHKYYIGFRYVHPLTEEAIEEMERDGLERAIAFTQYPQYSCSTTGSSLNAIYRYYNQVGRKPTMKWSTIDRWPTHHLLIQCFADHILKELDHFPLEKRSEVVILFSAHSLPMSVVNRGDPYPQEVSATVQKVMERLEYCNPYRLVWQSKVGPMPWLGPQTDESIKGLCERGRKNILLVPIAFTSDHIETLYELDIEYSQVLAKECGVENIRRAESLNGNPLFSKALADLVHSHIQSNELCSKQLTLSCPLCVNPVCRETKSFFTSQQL
Numbers without * were called inactive; i = inactive; + = active, no number.

SMILES | FECH inh
Cc1ccc(N2C(=O)CCS2(=O)=O)cc1S(=O)(=O)N1c2ccccc2CC1C (configuration not stated) | i
Cc1ccc(CN2CCN(CC(=O)Nc3ccc(C)cc3)S2(=O)=O)cc1 | i
CCOC(=O)c1cc2ccsc2n1CC(=O)Nc1ccccc1C | i
O=C(c1ccc(=O)[nH]c1)N1CCCC2(C=Cc3ccccc3O2)CC1 (configuration not stated) | i
Cc1cc(-c2nccn2CCc2ccncc2)oc1C | i
COC(C)c1ccc(-c2cc(C(=O)O)cc(S(=O)(=O)N3CCOCC3)c2)cc1 (configuration not stated) | i
COc1ccc(C2C=C(c3ccc(Cl)cc3)Nc3nc(N4C(=O)C5CC=CCC5C4=O)nn32)cc1 (configuration not stated) | i
CCN(CC)C(=O)c1ccccc1NC(=O)CN1c2ccc(F)cc2-c2ccccc2S1(=O)=O | +
CCc1ccc(-n2c(CN3CCN(S(=O)(=O)c4ccc(OC)cc4)CC3)nc3cccnc32)cc1 | i
COc1ccc(Nc2nc(N3CCN(CCO)CC3)nc3c2cnn3-c2ccccc2)cc1 | i
CC(C)c1cc(=O)n2[nH]c(CNc3cccc(C(F)(F)F)c3)nc2n1 | +
Cc1ccccc1CN1CCN(CC(=O)NCc2ccccc2)S1(=O)=O | i
COc1cccc([C@@H]2CCCN(c3nc(-c4ccncc4)nc4c3CNC4)C2)c1 | i
Cc1cccc(C)c1NC(=O)NCCc1nc2cccnc2n1C1CCCC1 | i
CNC(=O)c1ccc(Cn2c(=O)c3cc(OC)c(OC)cc3n(CC(=O)NCCCOC)c2=O)cc1 | +
O=C(Nc1cccc(C(=O)N2CCN(c3cn[nH]c(=O)c3)CC2)c1)C1CCCC1 | i
Cc1cccc(NC(=O)CN2C(=O)CC(c3ccccc3)=Nc3ccccc32)c1C | i
CCOCC(=O)N1CCN(C23CC4CC(CC(C4)C2)C3)CC1 | i
CC(C)CC(=O)Nc1nc2n(n1)C(c1ccccc1Cl)C=C(c1ccc(Cl)cc1)N2 (configuration not stated) | i
Cc1ccc(S(=O)(=O)N(Cc2ccccc2C)c2nc3nc(C)c(Cl)c(C)n3n2)cc1 | i
COc1ccc(N2CCN(CCCNC(=O)c3cccn3-c3nnc(N4CCCCC4)s3)CC2)cc1 | i
Cc1ccc(-c2nc(C)cc(OCC(=O)Nc3ccc(C)c(F)c3)n2)cc1 | +
CC(C)C(=O)Nc1nc2n(n1)C(c1ccc(Cl)cc1)C=C(c1ccccc1)N2 (configuration not stated) | i
Cc1cccc(N(Cc2nc3nc(C)cc(C)n3n2)C(=O)C(C)C)c1 | +
Cc1cccc(N2CCN(c3ncc(NS(=O)(=O)c4ccc(F)cc4)cc3C(=O)O)CC2C)c1 (configuration not stated) | i
SMILES | FECH inh
CCN(CCc1nc2ccc(C)cc2[nH]1)C(=O)c1cnn2cc(CCO)cnc12 | i
CCOc1c(Nc2cccc(F)c2)c(=O)c1=O | i
O=C(Nc1nc2n(n1)C(c1ccc(F)cc1)C=C(c1ccccc1)N2)c1ccc(Cl)cc1 (configuration not stated) | i
CCCc1c(C)nc2ncnn2c1Sc1ccc(NC(=O)c2cccc(OC)c2)cc1 | i
COc1ccc(NCc2cc(=O)n3[nH]c(-c4ccc(C(C)(C)C)cc4)nc3n2)c(OC)c1 | i
CCCNCc1cc(=O)n2[nH]c(-c3ccc(C(C)(C)C)cc3)nc2n1 | i
Cc1cccc(CN2CCCN(CC(=O)Nc3ccc(C)c(C)c3)S2(=O)=O)c1 | +
Cc1ccc(C2=CC(c3ccccc3Cl)n3nc(NS(=O)(=O)c4ccc(C)cc4)nc3N2)cc1 (configuration not stated) | i
Cc1cccc(NS(=O)(=O)c2cc(C(=O)N3CCCC3)cs2)c1C | +
O=C(Nc1ccc(Cl)c(N2CCCS2(=O)=O)c1)c1ccc(F)c(F)c1 | i
CCN1C(=O)C2(c3ccccc31)C(C(=O)Nc1cc(C)cc(C)c1)CC1CSCN12 (configuration not stated) | i
O=C(CN1c2ccc(Br)cc2-c2ccccc2S1(=O)=O)NCCN1CCOCC1 | i
COc1ccc(-c2ncc3c(=O)n(Cc4cccnc4)c(=O)n(C)c3n2)cc1 | +
COc1ccc(Cl)cc1Nc1c(-c2ccc3c(c2)CCCC3)c(=O)c1=O | i
Cc1cc(NC(=O)COc2ccccc2F)n(-c2ncnc3c2cnn3-c2cccc(C)c2C)n1 | i
CCOc1ccc(CNC(=O)c2cc3n(n2)CC(C)(C(=O)NCc2ccc(F)cc2)N(C)C3=O)cc1 (configuration not stated) | i
CCc1cc(CN(C)C(=O)CN2CCOc3ccccc3C2)on1 | i
CCCCN(CCNC(=O)C1CCN(c2ncnc3c2nc2n3CCCCC2)CC1)Cc1ccco1 | i
CC(=O)Nc1ccc(C(=O)N2CCn3cncc3C2)c(C)c1 | i
CCc1cc(Sc2ccccc2NC(=O)Cc2cccc(F)c2)n2ncnc2n1 | i
CCOC(=O)c1c(NC(=O)c2ccc(Cl)s2)sc2c1CCN(C)C2 | i
CC(=O)N(C)c1ccc(NC(=O)CN(C)Cc2cccc3ncccc23)cc1 | i
COCCn1c(CNS(=O)(=O)c2ccc(C(C)C)cc2)nc2cccnc21 | i
Cc1ccc(CN2CCCN(CC(=O)NCc3ccccc3Cl)S2(=O)=O)cc1 | +
COc1ccccc1NC(=O)Nc1nc(CC(=O)NCc2ccccc2Cl)cs1 | i
SMILES | FECH inh
CCCc1c(C)nc2ncnn2c1Sc1ccccc1NC(=O)c1ccc(C(C)(C)C)cc1 | +
COc1ccc(S(=O)(=O)NCc2nc3cccnc3n2C2CCCC2)cc1 | i
CCCn1nc(C(=O)O)c2c1CCC(N(C)Cc1nncn1C(C)C)C2 (configuration not stated) | i
COCc1cc(CNC2CCCC(C)(C)C2)n[nH]1 (configuration not stated) | i
Cc1cccc(CN2CCCN(CC(=O)Nc3cccc(C)c3)S2(=O)=O)c1 | i
c1ccc(Cc2nc(C3CCN(c4ncccn4)CC3)n[nH]2)cc1 | i
CCc1cc(Sc2ccccc2NC(=O)Cc2ccc(OC)cc2)n2nc(C)nc2n1 | +
CCc1cc(Sc2ccccc2NC(=O)c2ccco2)n2ncnc2n1 | i
Cc1nn(C)c(Cl)c1-c1c(-c2ccccc2)ncn1C[C@H]1CCCN1 | i
CCOc1ccc(-c2nc(CSc3nc4c(c(=O)[nH]3)CCC4)c(C)o2)cc1OC | i
CC(C(=O)NCc1cccnc1N(C)Cc1ccccc1)n1ccnc1 (configuration not stated) | i
CCCNC(=O)c1[nH]cnc1C(=O)NCCc1c[nH]c2ccccc12 | i
CCc1ccc(NCc2cc(=O)n3[nH]c(NCc4ccc(Cl)cc4)nc3n2)cc1 | i
CCN1C(SCC(=O)Nc2cc(C)cc(C)c2)=NS(=O)(=O)c2ccccc21 | +
CCCC(=O)Nc1ccc(Sc2c(CCC)c(C)nc3ncnn23)cc1 | +
CCN1CCN(Cc2cc(=O)n3[nH]c(-c4cccc(C)c4)nc3n2)CC1 | i
O=S(=O)(NCCn1c(-c2ccccc2)nc2cccnc21)c1ccc(Cl)cc1 | i
Cc1cccc(N(Cc2nc3nc(C)cc(C)n3n2)C(=O)c2ccccc2)c1 | i
CCC(=O)Nc1ccccc1-c1nnc(SCC(=O)Nc2cccc(C)c2C)[nH]c1=O | i
CN1CCN(c2nc(Nc3ccc(Cl)cc3)c3cnn(-c4ccccc4)c3n2)CC1 | +
CCCc1cc(=O)n2[nH]c(CNc3ccccc3OCC)nc2n1 | i
Cc1cccc(-c2nnc(-c3nc(NCc4ccccc4C)c4ccccc4n3)o2)c1 | i
